Each structure is given as a SMILES string. Out of some 380,000 compounds screened, about 25 (0.007%) were called active. The call rests on the fitted dose curve; in most records, active means well fitted activation curve with a large enough effect; inconclusive means small, poorly fitted or top-dose-only effect; inactive means no such curve, though single readings can be large or run the other way. The list is a sample of the results.

Glucagon-like peptide 1 receptor (Homo sapiens), sequence (P43220 whole entry, looked up): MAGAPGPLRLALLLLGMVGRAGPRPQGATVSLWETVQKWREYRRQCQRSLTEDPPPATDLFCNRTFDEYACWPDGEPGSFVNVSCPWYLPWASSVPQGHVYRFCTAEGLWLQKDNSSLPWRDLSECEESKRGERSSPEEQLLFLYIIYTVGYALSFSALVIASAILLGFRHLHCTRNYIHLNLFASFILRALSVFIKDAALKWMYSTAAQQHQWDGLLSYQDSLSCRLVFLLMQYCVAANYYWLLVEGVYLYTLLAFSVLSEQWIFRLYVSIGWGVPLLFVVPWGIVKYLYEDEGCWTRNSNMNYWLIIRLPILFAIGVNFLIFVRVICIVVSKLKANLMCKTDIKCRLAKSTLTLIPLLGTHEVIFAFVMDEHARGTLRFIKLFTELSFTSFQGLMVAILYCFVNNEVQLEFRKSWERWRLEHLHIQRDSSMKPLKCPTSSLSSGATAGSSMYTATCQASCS

The target of this test is Glucagon-like peptide 1 receptor (Homo sapiens) (UniProt P43220). Briefly: qHTS of GLP-1 Receptor Agonists. Particulars: HEK293 GLP-1R CRE-luciferase, luminescence, 4-6 h, cells express a hypersensitive GLP-1R form; series mostly up to 45.6 µM. The source says:
The overall goal of this project was to develop a novel assay for discovering small molecule ligands for class B1 G protein-coupled receptors (GPCRs). Very few agonists (or inverse agonists) with generally weak activity for this entire group of physiologically important receptors are known to date. To establish proof-of-principle that this critical bottleneck can be overcome with a suitable screening approach, our studies focused on the class B1 receptor for glucagon-like peptide-1 (GLP-1R), a potential therapeutic target for diabetes and neurodegenerative disease.
The assay was developed in a "mix and measure" format using a cell-based functional readout. Toward this goal, stably transfected HEK293 cell clones were established that co-express (i) a cAMP-responsive luciferase reporter gene, and (ii) GLP-1Rs that upon ligand interaction either stimulate (agonists) or inhibit (inverse agonists) luciferase activity. In different cell lines to be used for screening, expressed GLP-1Rs are specifically optimized for high sensitivity detection of either weak agonists (hypersensitive receptor) or inverse agonists (constitutively active receptor mutant). In addition, control cell lines were developed that express either the cAMP-responsive reporter gene without recombinant GLP-1Rs (enabling initial exclusion of GLP-1R independent effects of candidate probes), or the reporter gene together with wild type GLP-1Rs (for confirmation of probe activity at this receptor), or the reporter gene in combination with the constitutively active orphan receptor GPR119 (enabling initial exclusion of GLP-1R independent inhibitory effects of candidate inverse agonists).
To that end, this assay was optimized for 1536-well format and screened against the MLSMR.
NIH Molecular Libraries Probe Production Network [MLPCN]
NIH Chemical Genomics Center [NCGC]
PI Name: Martin Beinborn, Tufts Medical Center
In a white solid 1536-well plate, 6 uL of cells are dispensed in DMEM without phenol red, 10% Nu serum, and 1% pen-strep medium. The plates are then incubated for 12 hours at 37 deg C at 5% CO2 before 23 nL of compounds are added. After a 4-6 hr incubation at37 deg C and 5% CO2, 3 uL of detection reagent are added and after a 12 min incubation at RT, a luminescent read is obtained on the ViewLux.
(In general: In qHTS, concentration-response curves come from the screen itself.)
As to `COC(=O)[C@@H]1CC2=CC(=O)CC[C@]2(C)[C@@]23O[C@@H]2C[C@@]2(C)[C@@H](CC[C@@]24CCC(=O)O4)[C@H]13`, the outcome was inactive.

On to `OCC(CO)NC1C[C@](O)(CO)[C@@H](O)[C@H](O)[C@H]1O` (some centres not stated), for which the call was inactive.

For `Cc1ccccc1NC(=O)Cn1c(=O)n(Cc2ccco2)c(=O)c2ccc(C(=O)NC3CCCC3)cc21`, the outcome was inactive.

Consider `CC(=O)O[C@]1(C(C)=O)CC[C@@H]2[C@@H]3C=C(C)C4=CC(=O)CC[C@@]4(C)[C@H]3CC[C@]21C`, for which the call was inactive.

For the compound `C[C@]12CC[C@@H]3c4ccc(O)cc4C[C@@H](CCCCCCCCCS(=O)CCCC(F)(F)C(F)(F)F)C3[C@@H]1CC[C@@H]2O` (some centres not stated), the outcome was inactive.

For the compound `Cc1nn(-c2ccc(F)cc2)c(-n2cccc2)c1C(=O)N1CCN(c2ccccc2)CC1`, the compound was called inactive.

Turning to `O=C(CCCCn1c(=O)c2ccccc2n(CC(=O)Nc2cccc(C(F)(F)F)c2)c1=O)NCc1ccc2c(c1)OCO2`, the result was inactive.

Consider `COc1cccc(NC(=O)CSc2cc(=O)n(C)c3ccc(Cl)cc23)c1`, for which the outcome was inactive.

Turning to `CCc1ccccc1NS(=O)(=O)c1ccc2nc(-c3ccccc3)[nH]c2c1`, the call was inactive.

With `Cc1ccc(C)c(N2CCN(C(=O)CCc3c(C)nc4c(c3C)c(=O)n(C)c(=O)n4C)CC2)c1`, the compound was called inactive.

For the compound `O=C(Nc1cccc(C(F)(F)F)c1)c1cc(Br)cc(Br)c1O`, the compound was called inactive.

Regarding `CCOC(=O)c1ccc(N2C(=O)c3n[nH]c(C)c3C2c2ccc(O)c(OC)c2)cc1` (configuration not stated), the outcome was inactive.

As for `CCc1ccc(NC(=O)CN2CCSc3ccc(S(=O)(=O)N4CCCC4)cc32)cc1`, the result was inactive.

For `C=C1C(=CC=C2CCC[C@]3(C)[C@@H]([C@H](C)C=C[C@H](C)C(C)C)CC[C@@H]23)C[C@@H](O)C[C@@H]1O`, the compound was classed as inactive.

As to `CCOc1ccc(NC(=O)Cn2cc(C(=O)c3ccc(C)cc3)c(=O)c3cc4c(cc32)OCCO4)cc1`, the compound was called inactive.

With `CCOC(=O)c1oc2ccc(S(=O)(=O)n3nc(-c4ccccc4OC)cc3N)cc2c1C`, the compound was classed as inactive.

With `COc1ccc(S(=O)(=O)n2nc(C)c(S(=O)(=O)N3CCCCCC3)c2C)cc1`, the result was inactive.

Take `CCN(C(=O)c1sc2cc(OC)ccc2c1Cl)c1ccccc1`: the result was inactive.

On to `CN(C)c1ccc(NC(=O)CSc2nc(-c3ccco3)cc(C(F)(F)F)n2)cc1`, for which the outcome was inactive.

Take `CCCCC(=O)OCC(=O)[C@H]1[C@H](C)C[C@@H]2[C@@H]3C[C@@H](F)C4=CC(=O)C=C[C@]4(C)[C@@]3(F)[C@@H](O)C[C@@]21C`: the outcome was inactive.

Consider `COc1ccc(NC(=O)Cn2c(=O)cc(C)c3c(C)nn(-c4cccc(Cl)c4C)c32)cc1OC`, for which the compound was called inactive.

Consider `CCCCCCCCCc1ccc(OCCOCCOCCOCCOCCOCCOCCOCCOCCO)cc1`, for which the outcome was inactive.

As to `COc1cc(CNCCSc2nnnn2C)ccc1OCc1c(F)cccc1Cl`, the outcome was inactive.

Turning to `Cc1cccc(N2CCN(C(=O)c3cc4c(=O)oc5ccccc5c4s3)CC2C)c1` (configuration not stated), the outcome was inactive.

Regarding `CC(C)(O/N=C(\C(=O)N[C@@H]1C(=O)N2C(C(=O)[O-])=C(C[n+]3ccccc3)CS[C@@H]12)c1csc(N)n1)C(=O)O`, the call was inactive.

`COc1ccccc1NC(=O)C1=C(C)Nc2ncnn2C1c1sccc1C` (configuration not stated): the compound was called inactive.

As for `CCC(CCC(C)C1CCC2C3CC=C4CC(O)CC[C@@]4(C)C3CC[C@@]12C)C(C)C` (some centres not stated), the outcome was inactive.

On to `Cc1sc2ncn(CC(=O)N3CCN(c4ccc(F)cc4)CC3)c(=O)c2c1S(=O)(=O)N1CCN(c2ncccn2)CC1`, for which the outcome was inactive.

For the compound `Cc1cccc(NC(=O)Cn2c(C(F)(F)F)nc3ccccc32)c1C`, the compound was called inactive.

Consider `COc1cc(OC)cc(C(=O)Nc2ccc3nc(Nc4cccc(C(F)(F)F)c4)cc(C)c3c2)c1`, for which the result was inactive.

As for `CC(=O)Oc1ccccc1C(=O)Nc1ncc([N+](=O)[O-])s1`, the compound was called inactive.

For the compound `COc1ccccc1CNC(=O)CCn1c(=O)c2ccccc2n(CC(=O)Nc2ccc(Br)cc2F)c1=O`, the result was inactive.

As to `Cc1ccc(N2CCN(C(=O)CCc3c(C)nc4c(c3C)c(=O)n(C)c(=O)n4C)CC2)c(C)c1`, the compound was called inactive.

Turning to `C/C=C1\C2C=C(C)CC1(N)c1ccc(=O)[nH]c1C2` (configuration not stated), the result was inactive.

With `CC(=O)NC(=O)c1ccccc1O`, the compound was called inactive.

In the case of `CCCOc1ccc(-c2cccc(NS(=O)(=O)c3ccccc3)c2)nn1`, the call was inactive.

In the case of `Cc1ccc(S(=O)(=O)NC(=O)NN2C[C@H]3CCC[C@@H]3C2)cc1`, the outcome was inactive.

Turning to `COc1ccc(-c2c(C)nn3c(N4CCC(C(=O)NCCC(C)C)CC4)cc(C)nc23)cc1OC`, the call was inactive.

`CN(C)CCCSc1ccccc1NC(=O)/C=C/c1ccccc1`: the outcome was inactive.

In the case of `CCOC(=O)c1c(NC(=O)c2ccc(S(=O)(=O)N3CCCC(C)C3)cc2)sc2c1CCN(C(C)C)C2` (configuration not stated), the result was inactive.

Regarding `C[N+](C)(CCOc1ccccc1)Cc1cccs1` (tested in a mixture with another compound), the outcome was inactive.

For the compound `CCOc1ccccc1NC(=O)C1=C(C)Nc2ncnn2C1c1ccc(NC(C)=O)cc1` (configuration not stated), the outcome was inactive.

For the compound `COc1cccc(CNCCSc2nnnn2C)c1OCc1ccccc1Cl`, the compound was called inactive.

As for `CCc1ccc(C(=O)CC2(O)C(=O)N(CCc3ccccc3)c3ccc(Br)cc32)cc1` (configuration not stated), the compound was called inactive.

As to `COc1ccccc1CNC(=O)CCn1c(=O)c2ccccc2n(CC(=O)Nc2cccc(Cl)c2)c1=O`, the compound was classed as inactive.

With `COc1ccc(CCNc2nc(-c3ccc(F)cc3)cc(C(F)(F)F)n2)cc1OC`, the outcome was inactive.

For the compound `CCc1ccc(Sc2cc(C(=O)NCCCOC(C)C)c3ccccc3n2)cc1`, the compound was called inactive.

As to `O=C(CSc1ncc(CO)n1Cc1ccc(Cl)cc1)NCc1ccc(F)cc1`, the compound was classed as inactive.

As to `COCCNC(=O)c1ccc2c(c1)N=C(C)c1cc(C)ccc1S2`, the result was inactive.

On to `Oc1ccc(Cl)c2c1CCC2`, for which the compound was called inactive.

On to `COc1ccccc1-c1cc2nc(C)c(CCC(=O)O)c(C)n2n1`, for which the compound was called inactive.

On to `O=C(CCS(=O)(=O)c1ccc2c(c1)NC(=O)CO2)Nc1cccc(C(F)(F)F)c1`, for which the compound was classed as inactive.

For `CCCC[C@H]1C(=O)N(c2ccccc2)N(c2ccc(O)cc2)C1=O`, the call was inactive.

Turning to `COc1ccc(-n2c(C)nc3c(cnn3-c3ccc(F)cc3)c2=O)cc1`, the outcome was inactive.

`COc1ccc2cc(-c3nc(Cl)c4c5c(sc4n3)CC(C)CC5)c(=O)oc2c1` (configuration not stated): the compound was classed as inactive.

Consider `O=C(OCc1ccccc1)c1ccc(O)cc1`, for which the compound was classed as inactive.

In the case of `Cc1ccccc1C(=O)Nc1cc(C)c(O)c(-c2nc3ccccc3o2)c1`, the result was inactive.

The values are drawn from PubChem BioAssay AID624172 (National Center for Advancing Translational Sciences (NCATS), 2012).
